In PubChem BioAssay AID1259343 (VanderVen Lab, College of Veterinary Medicine, Cornell …, 2017):
The whole screen tested about 6,200 compounds, of which about 2,900 (47%) were called active. The set was probably picked from earlier hits. This is one part of the list. Values without a mark were called inactive. Rule as the data show it: active = inhibition above about 50%; inactive = the rest.

assay: Mycobacterium tuberculosis growth inhibition, primary screen (AID 1259343); details: inhibition: at 10 µM, hits give high values; outcome: 10 uM

Compound | inhibition
CSc1cccc(NC(=O)c2cc(=O)c(OCc3ccc(F)cc3)c[nH]2)c1 | 85.5% (active)
COC(=O)c1cnc(NC(=O)c2cc(F)cc(Br)c2)s1 | 19.9%
O=S(=O)(Nc1ccc(F)c(Cl)c1)c1ccc(Br)s1 | 24.5%
CCC(=NNC(=O)c1ccc(F)cc1)c1cc(Cl)cc(Cl)c1O | 53.1% (active)
COCCN=c1scc(-c2ccc(OC(F)F)cc2)n1N=CC1CC2C=CC1C2 (configuration not stated) | 101% (active)
CCc1ccc(C(C)NC(=O)CCl)cc1 (configuration not stated) | 68.1% (active)
N#Cc1cc(F)c(NCc2ccc(F)cc2)c(F)c1 | 69.3% (active)
Cc1cc(C(=O)N(CCCN(C)C)c2nc3ccc(Cl)cc3s2)nn1C | 30.6%
Cc1ccc(-n2[nH]c(C)c(N=Nc3cccc(-c4cccc(C(=O)O)c4)c3O)c2=O)cc1C | 83.7% (active)
Cc1ccc(-c2c(C)sc3nc(CN4CCN(Cc5ccccc5)CC4)[nH]c(=O)c23)cc1 | 96.5% (active)
Cc1ccc(S(=O)(=O)CCC(=O)Nc2ccc(C)c(C)c2)cc1 | 68% (active)
c1ccc(Oc2ccc3c(C4CC4)noc3n2)cc1 | 72.8% (active)
COc1ccc(OCCN(C)S(=O)(=O)c2ccc3c(c2)CCC3)cc1 | 48%
O=C(Nc1cnc(-c2ccccc2)nc1)C1CCCC1 | 48.4%
COc1cccc(-c2cn3c(C(=O)Nc4ccccn4)csc3n2)c1 | 75.6% (active)
Cc1cc(NC(=O)c2ccc(Cl)cc2)n(-c2nc3c(c(=O)[nH]2)CCC3)n1 | 101% (active)
Cc1cc(NC(=O)C(C)Nc2ccc(Br)c(C)c2)on1 (configuration not stated) | 14%
C=CCN(Cc1ccccc1)C(=O)c1cnn2c1[nH]c(=O)c1ccccc12 | 79.8% (active)
O=C(Nc1ccc(N2CCc3ccccc32)cc1)C1CCOC1 (configuration not stated) | 74.7% (active)
O=C(Nc1ccc(CNS(=O)(=O)c2c(Cl)cccc2Cl)cc1)C1CC1 | 27.6%
Cc1nn(-c2ccccc2)c2[nH]cc(C(=O)Nc3ccccc3)c(=O)c12 | 53.1% (active)
CCOc1ccc(-c2n[nH]c(=S)o2)cc1 | 48.7%
COc1cccc(C=C2N=C(c3ccccc3OC(F)F)OC2=O)c1 | 86.9% (active)
O=C1CSC(=NN=Cc2cc(Br)ccc2O)N1 | 102% (active)
COc1cc(OC)cc(-c2cc3c(Nc4ccccn4)nccc3n2C)c1 | 57% (active)

Compound | inhibition
Cc1ccc(NS(=O)(=O)c2ccc(Cl)cc2F)c(Cl)c1 | 73% (active)
C=CCOc1ccc(C2c3c(oc4ccc(C)cc4c3=O)C(=O)N2c2nccs2)cc1 (configuration not stated) | -15.9%
COc1ccc(C2CCCN2C2=NCc3cnn(C(C)(C)C)c3N2)cc1 (configuration not stated) | 10%
O=[N+]([O-])c1ccc(CON=Cc2ccc(Cl)cc2Cl)cc1 | -5.39%
Cc1ccccc1C(=O)OC1CCCN(C)C1 (configuration not stated) | -3.69%
CCc1c(C)nc(-n2nc(C)cc2NC(=O)c2cccs2)[nH]c1=O | 101% (active)
CN(C1CCCCC1)S(=O)(=O)c1ccc(Br)cc1Cl | -4.67%
CCOC(=O)Cn1c(=NC(=O)c2ccccc2[N+](=O)[O-])sc2cc(C(C)C)ccc21 | 3.22%
Cc1cc(NC(=O)C(C)C)n(-c2nc(C)c(C)c(=O)[nH]2)n1 | -18.6%
O=c1c(NCc2ccc(F)cc2)nccn1Cc1ccc(Cl)cc1 | 96.5% (active)
CCOC(=O)c1nn(-c2ccc(C)cc2)c(=O)c2c(N)scc12 | 60.8% (active)
O=S(=O)(NCCCC1CCCCC1)N1CCCCCC1 | 26.3%
COc1cccc(-c2cnnc(N3CCC(c4ccccc4F)C3)n2)c1 (configuration not stated) | 41.2%
CC(C)c1ccc(Nc2nnc(SCCO)s2)cc1 | 25.5%
COc1cccc2c1C(=O)c1c(O)c3c(c(O)c1C2=O)C[C@@](O)(C(C)=O)C[C@@H]3O[C@H]1C[C@H](N)[C@H](O)[C@H](C)O1 | 38.2%
CCc1ccc(CN(C)Cc2nc(Cc3ccccc3F)no2)cc1 | 71% (active)
COc1ccc(C(N)c2csc(Nc3ccc(C(F)(F)F)cn3)n2)cc1 (configuration not stated) | 86.2% (active)
C=CCSc1nn2c(=O)c3ccccc3nc2s1 | 97.6% (active)
CN(Cc1nc(-c2ccc(C(F)(F)F)cc2)no1)CC(O)c1ccccc1 (configuration not stated) | 84.5% (active)
O=C(O)c1cccc2cccc(-c3cccc4cccc(C(=O)O)c34)c12 | 37%
CC(=NOCc1cccc(CON=C(C)c2ccccc2)c1)c1ccccc1 | 86.9% (active)
CCc1ccc(OCCn2c(CO)nc3ccccc32)cc1 | 34.1%
CN1CC(C(=O)Nc2ccc3nc(C4CC4)oc3c2)CC1=O (configuration not stated) | -6.81%
CCN1C(=O)SC(Nc2ccc(C)c(Cl)c2)C1=O (configuration not stated) | 96.3% (active)
Clc1ccc(Cn2ncc3c(N4CCCC4)ncnc32)cc1 | 65.3% (active)

Compound | inhibition
CC1(C(=O)Nc2nc(-c3cccc(Cl)c3)ns2)CCOCC1 | 89.4% (active)
CCOC(=O)C1CCCN(c2oc(-c3ccc(Cl)cc3)nc2C#N)C1 (configuration not stated) | 12.5%
COc1ccc(-c2cc3nc(C)cc(NC(C)c4ccccc4)n3n2)cc1OC (configuration not stated) | 26.1%
Cn1nnnc1SCc1ccc(Cl)c(Cl)c1 | 37.6%
Cn1c(-c2ccccc2)nnc1C(C#N)C(=O)C1CC=CCC1 (configuration not stated) | 93.3% (active)
COc1ccc2nc(-n3nc(C)cc3NC(C)=O)sc2c1 | 86% (active)
O=C(NCC1CCCO1)c1ccc(Br)o1 (configuration not stated) | 83.8% (active)
O=S(=O)(/C=C/C=C/Sc1ccccc1)c1ccccc1 | 90.4% (active)
Cc1cnc(C)c(Nc2nc(C(N)Cc3ccc(C(F)(F)F)cc3)cs2)n1 (configuration not stated) | 81.1% (active)
COc1ccc(-c2cnnc(NCCC3=CCCCC3)n2)c(OC)c1 | inactive
COC(=O)C1=C(O)C(C(=O)OC)C(c2cccs2)C(C#N)(C#N)C1c1cccs1 (configuration not stated) | 4.02%
CN(C)CCNc1c2c(c(C#N)c3nc4ccccc4n13)CCCC2 | 20%
Cc1cc(NC(=O)c2ccccc2C)n(-c2nc(C)c(C)c(=O)[nH]2)n1 | -21.7%
O=C(NCC1CCC2(CC1)OCCO2)c1ccc(Cl)cc1F | -19.8%
CN(CCCc1ccccc1)Cc1nc(C2CC2)no1 | 78.2% (active)
C(=Cc1ccccc1)CSc1nnc(-c2c[nH]c3ccccc23)o1 | 19.9%
Cc1nc(SCC(=O)C23CC4CC(CC(C4)C2)C3)nc(C)c1C | 45%
CC(C)CNC(=O)c1c(O)nc2sccn2c1=O | 55.9% (active)
O=C(CSc1nn(-c2ccc(F)cc2)c(=S)s1)Nc1cc(F)ccc1F | -1.19%
COc1cccc(CNC(=O)c2ccc(-c3ccc(F)cc3)s2)c1 | inactive
CCCOC(=O)COc1ccc2c(oc(=O)c3ccccc32)c1C | 84% (active)
Fc1ccc(CSc2ncnc3c2nnn3Cc2ccccc2F)cc1 | -32.2%
O=C(Nc1ccc(F)cc1F)C1CCN(C(=O)c2cccnc2)CC1 | 85.7% (active)
COc1cc(C(=O)NCC(=O)Nc2nc3c(ccc4ccccc43)s2)cc(OC)c1OC | 88.5% (active)
Cc1ncc(-c2ccc(NC(=O)C3CC3C)cc2)o1 (configuration not stated) | 94.6% (active)

Compound | inhibition
N#Cc1ccccc1Cn1nnc(-c2ccccc2)n1 | -34.2%
CCN1CCc2c(sc(NC(=O)c3ccccc3)c2-c2nc3ccccc3s2)C1 | 100% (active)
Cn1nc(C(=O)NCC23CC4CC(CC(C4)C2)C3)ccc1=O | 77.1% (active)
O=[N+]([O-])c1cc(S(=O)(=O)Nc2ccc(Br)cc2)ccc1Cl | 66.2% (active)
COc1cccc(C(=O)Nc2nc(-c3ccccc3)cs2)c1 | 71.2% (active)
Cc1ccc(Oc2ccc3ncccc3c2N)c(Br)c1 | 14.7%
COc1ccccc1-c1noc(CSc2nnc(-c3ccc4c(c3)OCO4)o2)n1 | 99% (active)
COc1cc(/C=C/C(=O)Nc2cc(C)nn2-c2nc3c(c(=O)[nH]2)CCC3)cc(OC)c1OC | 2.27%
Clc1cccc(CN2CCCC(Nc3ccccc3)C2)c1 (configuration not stated) | 59.2% (active)
COc1cc(N/N=C(/C)c2cccc(C(F)(F)F)c2)nc(SC)n1 | 41.1%
S=c1[nH]nc(-c2cc(-c3cccs3)nc3ccccc23)o1 | inactive
Clc1cc(Br)ccc1Oc1ncnc2sccc12 | 70.4% (active)
CCOc1ccc(N2CC(C#N)=C3c4cc(OC)c(OC)cc4CCN3C2)cc1 | 94.9% (active)
Cc1nn(-c2ccccc2)c(Cl)c1C(=O)Nc1cccc(C(F)(F)F)c1 | 38.3%
O=C(NC(=S)NC1C2CC3CC(C2)CC1C3)c1cccs1 (configuration not stated) | 56.9% (active)
NS(=O)(=O)N1CCC(C(=O)Nc2ccc(-c3ccccc3)cc2F)CC1 | -3.6%
Cc1c(Br)c(Nc2ccc(Cl)cc2)nn1C | -14.8%
Cc1ccccc1-n1cc(CN(C)Cc2nc(-c3ccccc3)no2)cn1 | 86% (active)
Cc1cc(NC(=O)CSc2ccc(-c3ccc(C)c(C)c3)nn2)no1 | 33.5%
COc1ccc(Cl)cc1CN(C)C(=O)Nc1ccc(F)cc1F | -16.8%
CC(=O)c1ccc(OCC(=O)NC(C)c2ccc(CC(C)C)cc2)cc1 (configuration not stated) | 46.8%
COc1ccccc1CCNc1nncc(-c2ccccc2)n1 | inactive
